Measurements from ChEMBL document CHEMBL1201862, “PubChem BioAssay data set” (2004).
In all, about 400,000 compounds went through this assay and about 2,100 (0.53%) were called active. Another 14% or so got no clear call; they are omitted. How the calls were made is not given here. Only a selection was taken, and actives are over-represented in it overall.

target: Ataxin-2 (Homo sapiens) (UniProt Q99700); test: qHTS for Inhibitors of ATXN expression.; format: functional
Sequence (Q99700 whole entry): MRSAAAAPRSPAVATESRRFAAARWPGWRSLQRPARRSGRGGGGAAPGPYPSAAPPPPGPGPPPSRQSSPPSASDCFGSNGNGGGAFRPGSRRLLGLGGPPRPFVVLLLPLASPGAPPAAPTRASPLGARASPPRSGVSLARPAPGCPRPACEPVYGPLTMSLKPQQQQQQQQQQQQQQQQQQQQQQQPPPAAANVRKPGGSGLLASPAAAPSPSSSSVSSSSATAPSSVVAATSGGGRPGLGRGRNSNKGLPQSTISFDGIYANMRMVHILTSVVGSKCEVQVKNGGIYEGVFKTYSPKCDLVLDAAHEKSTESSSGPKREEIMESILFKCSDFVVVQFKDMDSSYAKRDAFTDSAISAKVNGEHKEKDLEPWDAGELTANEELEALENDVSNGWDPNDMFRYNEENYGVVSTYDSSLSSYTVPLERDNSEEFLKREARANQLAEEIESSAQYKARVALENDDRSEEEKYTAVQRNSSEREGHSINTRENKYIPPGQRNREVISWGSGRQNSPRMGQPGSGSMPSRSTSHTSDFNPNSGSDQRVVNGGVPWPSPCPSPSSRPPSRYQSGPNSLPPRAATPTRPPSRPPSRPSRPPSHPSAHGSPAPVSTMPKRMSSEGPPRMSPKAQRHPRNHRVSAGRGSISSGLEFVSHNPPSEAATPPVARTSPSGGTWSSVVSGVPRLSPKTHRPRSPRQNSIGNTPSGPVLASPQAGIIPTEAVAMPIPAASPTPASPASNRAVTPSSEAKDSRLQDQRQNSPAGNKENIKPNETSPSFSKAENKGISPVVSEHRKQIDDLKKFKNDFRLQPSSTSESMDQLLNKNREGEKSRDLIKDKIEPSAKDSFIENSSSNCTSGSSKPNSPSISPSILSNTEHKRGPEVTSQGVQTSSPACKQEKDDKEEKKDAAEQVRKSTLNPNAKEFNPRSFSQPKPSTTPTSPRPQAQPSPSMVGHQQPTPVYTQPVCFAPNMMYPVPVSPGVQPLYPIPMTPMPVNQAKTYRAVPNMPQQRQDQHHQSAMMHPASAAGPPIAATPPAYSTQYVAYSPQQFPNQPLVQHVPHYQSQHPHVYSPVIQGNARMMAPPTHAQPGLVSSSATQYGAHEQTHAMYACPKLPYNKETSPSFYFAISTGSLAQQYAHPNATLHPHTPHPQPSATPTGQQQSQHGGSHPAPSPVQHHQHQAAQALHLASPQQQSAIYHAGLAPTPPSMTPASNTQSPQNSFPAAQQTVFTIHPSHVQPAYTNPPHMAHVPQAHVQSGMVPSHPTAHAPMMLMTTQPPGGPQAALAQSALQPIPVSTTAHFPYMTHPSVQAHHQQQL

SMILES | Potency
O=c1oc2ccccc2n1CCn1c2ccccc2c2nc3ccccc3nc21 | 44.7 µM (active)
COc1ccccc1-c1cc(C(F)(F)F)nc(S(=O)(=O)CCCC(=O)N2CCCCC2C)n1 (stereo not drawn) | 39.8 µM (active)
CC(=O)Nc1ccc(S(=O)(=O)[N-]c2nc3ccccc3nc2-[n+]2ccc(NC(=O)c3ccccc3)cc2)cc1 | inactive
Cc1ccc2c(c1)OC(c1ccc3c(c1)OCCO3)CC2=O (stereo not drawn) | inactive
CC(=O)Nc1ccc(N/C=C(\C=O)c2nc3ccccc3o2)cc1 | inactive
CN(C)/C=N/c1c(Br)cc(Br)c2nonc12 | inactive
CCc1nc2c(OCc3ccc(Cl)cc3Cl)cccn2c1N(C)C(C)=O | 31.6 µM (active)
Cc1nc2ccccc2c2oc(C(=O)NCC3COc4ccccc4O3)cc12 (stereo not drawn) | 35.5 µM (active)
Cc1ccc(Nc2nc(Cl)c(C=O)s2)cc1Cl | inactive
CCOC(=O)Nc1c2ccccc2nc2ccccc12 | inactive
COc1cc(/C=N/NC(=O)c2ccccn2)cc2c1OCO2 | inactive
O=[N+]([O-])c1c(Nc2ccc(O)cc2)cc(Cl)c2nonc12 | 2.24 µM (active)
C=CCn1c(=N)c(C(=O)NCCCOC)cc2c(=O)n3cc(C)ccc3nc21 | inactive
CCOc1cccc(CN2CCCC(C(=O)c3cccc(C(F)(F)F)c3)C2)c1O (stereo not drawn) | inactive
C=CCn1c(=N)c(C#N)cc2c(=O)n3ccccc3nc21 | inactive
O=C(O)CC/C(=N/NC(=O)CNC(=O)Cc1ccccc1)c1ccccc1 | inactive
CN(Cc1ccon1)C(=O)CC1C(=O)NCCN1CC(C)(C)C (stereo not drawn) | inactive
Cc1cccn2c(=O)c(C=C(C#N)C#N)c(N3CCN(c4ccccc4)CC3)nc12 | inactive
Cn1c(C(=O)O)cc2c(=O)n3ccccc3nc21 | inactive
Cc1cccc(N2CCN(S(=O)(=O)c3cccs3)CC2)c1C | inactive
CCN(CC)c1ccc2cc(C(=O)c3cccs3)c(=O)oc2c1 | inactive
COc1cc(N2C(=O)C=CC2=O)ccc1N1C(=O)C=CC1=O | 15 µM (active)
CN(C)c1ccc(/C=C2\Oc3ccc(C#Cc4cccc(N)c4)cc3C2=O)cc1 | inactive
O=c1cc(CN2CCN(S(=O)(=O)c3cccc(Cl)c3)CC2)c2ccc(O)cc2o1 | inactive

SMILES | Potency
Oc1c(Cl)cc(Cl)cc1C1=NNC(c2ccc(Cl)cc2)C1 (stereo not drawn) | inactive
COc1cc(/C=C/c2onc(C)c2[N+](=O)[O-])cc(OC)c1OC | inactive
Cn1cc(CN2CCc3c([nH]c4ccccc34)C2C2CCCCC2)cn1 (stereo not drawn) | inactive
NN=C(S)NCCc1ccccc1 | inactive
Cc1cccc(NC(=O)CSc2cccc3cccnc23)c1 | 44.7 µM (active)
CCCCn1c(N)c(N(CCC(C)C)C(=O)c2ccc(-c3ccc([N+](=O)[O-])cc3)o2)c(=O)[nH]c1=O | 20 µM (active)
COc1cc(/C=C2/NC(=O)N(Cc3ccccc3F)C2=O)ccc1O | inactive
C=CCC[C@H](Cc1ccc(F)cc1)C(=O)OC[C@H](Cc1c[nH]c2ccccc12)NC(=O)[C@@H](CC=C)CC(=O)NCCO | 28.2 µM (active)
COc1cc(CNCCN2CCOCC2)ccc1OCc1ccc(Cl)cc1Cl | 25.1 µM (active)
CCN(CC)C(=O)c1cccc(NC(=O)c2cc(C3CC3)nc3c2cnn3C(C)C)c1 | inactive
CC1=CC(=Nc2c(C)n(C)n(-c3ccccc3)c2=O)C=C(C)C1=O | 35.5 µM (active)
CN(C)/C=C1\C=C2C(=O)c3ccccc3N2C1=O | inactive
N#Cc1sc2nc(C3CC3)cc(-c3ccc(Cl)cc3)c2c1N | inactive
O=C(c1ccccc1)C1Oc2ccccc2C2CC(c3cccs3)=NN12 (stereo not drawn) | inactive
CN1Cc2c(N3CCOCC3)nc3sc(C(=O)c4ccc(Br)cc4)c(N)c3c2CC1(C)C | inactive
NC(Cc1ccc(F)cc1)c1csc(Nc2ccc(C(F)(F)F)cn2)n1 (stereo not drawn) | 35.5 µM (active)
O=C(N/N=C/c1ccc2nccnc2c1)c1ccc(Br)cc1 | inactive
Cc1ccc(C2C=C(c3ccc(Cl)cc3)Nc3nc(NC(=O)c4ccco4)nn32)cc1 (stereo not drawn) | inactive
CCc1nnc(NC(=O)CSc2nc3c(cc2C#N)CCC3)s1 | inactive
Cc1ccc(S(=O)(=O)c2cc3ccc(O)cc3oc2=O)cc1C | inactive
c1ccc(N2CC3CCc4ccccc4C3=N2)cc1 (stereo not drawn) | inactive
CCCc1ccc(S(=O)(=O)N2CCC(c3nnc(-c4cccc(C)c4)o3)CC2)cc1 | 8.91 µM (active)
CC(=O)Oc1ccccc1C(=O)C=Cc1cccc([N+](=O)[O-])c1 | 39.8 µM (active)
CC1=CC(=O)C=C/C1=C(/c1ccc(O)cc1C)c1ccccc1S(=O)(=O)O | inactive

SMILES | Potency
CC(C)NC(=O)N1c2ccccc2Sc2ccccc21 | inactive
Cc1c(O)ccc2c(CN3CCN(C/C=C/c4ccccc4)CC3)cc(=O)oc12 | inactive
CN1CCc2ccc(NC(=O)c3ccc(C(F)(F)F)cc3)cc2C1 | inactive
O=C(CCCn1c2ccccc2c(=O)c2ccccc21)Nc1cccc(Cl)c1 | inactive
CN1CCN(Cc2c(O)ccc3cc(-c4ccccn4)c(=O)oc23)CC1 | inactive
Cc1ccccc1C(=O)Nc1cc(C(F)(F)F)ccc1-n1cncn1 | inactive
COC(=O)[C@@H]1C[C@]2(OC(=O)c3ccccc3)C=CC(=O)C[C@@H]2N1C(=O)OCc1ccccc1 | 25.1 µM (active)
Cc1ccc(-c2nc(C[S+]([O-])CC(=O)NC3CC3)c(C)o2)cc1 (stereo not drawn) | inactive
CCOc1ccccc1-n1c(C)cc(C=O)c1C | inactive
Cc1ccccc1OCC(=O)OCC(=O)c1ccc[nH]1 | inactive
COC(=O)c1ccc(C(=O)N(CCN(C)C)c2nc3c(Cl)cccc3s2)cc1 | inactive
COc1ccc(COC(=O)C2CC(=O)N(Cc3ccccc3)C2)cc1 (stereo not drawn) | inactive
Cn1cc(CN2CCN(Cc3ccc4c(c3)OCO4)CC2)c(-c2ccccc2F)n1 | inactive
CCOc1ccc(NCc2cccn2-c2nnc(N3CCC(C(=O)NCCCN4CCCCC4CC)CC3)s2)cc1 (stereo not drawn) | 22.4 µM (active)
CCOC(=O)c1cnc2c(C)cc(Cl)cc2c1N1CCN(C)CC1 | inactive
O=C(O)CCSc1nnc(CNc2ccc(Cl)cc2)n1Cc1ccccc1 | inactive
CCCCCC(=O)N[C@@H](c1ccccc1)[C@@H](O)C(=O)O[C@H]1C[C@@]2(O)[C@@H](OC(=O)c3ccccc3)C3[C@](C)(C(=O)[C@H](OC(C)=O)C(=C1C)C2(C)C)[C@@H](O)C[C@H]1OC[C@@]31OC(C)=O (stereo partly drawn) | 6.31 µM (active)
COc1ccc(NC(=O)c2c(NC(=O)CCC(=O)O)sc3c2CCCCC3)cc1 | inactive
NC(=O)c1cc2ccc(O)cc2o/c1=N\c1ccccc1 | inactive
O=C(O)c1cccc(Nc2nc(-c3cc4ccccc4oc3=O)cs2)c1 | inactive
COCCN1C=C(C(=O)OC)C(c2ccc(Cl)cc2)C(C(=O)OC)=C1 | inactive
CC(C)Cn1nc(NC(=O)c2cccs2)c2cc3ccccc3nc21 | inactive
O=C(O)c1cccc(-n2cccc2/C=C2/NC(=O)N(c3ccc(Cl)cc3)C2=O)c1 | inactive
N#CC1=C(N)Oc2cc(N)ccc2C1c1ccccc1Cl (stereo not drawn) | inactive

SMILES | Potency
CCCCN(C)CCCNC(=O)C1CCN(c2nc3ccc(CC)cc3s2)CC1 | 28.2 µM (active)
Cc1cc(S(=O)(=O)N2CCCC2)ccc1OCC(=O)Nc1ccc(C(N)=O)cc1 | inactive
COc1ccccc1/C=C/C(=O)OCC(=O)NCc1ccc2c(c1)OCO2 | inactive
COc1cccc(NC=C2C(=O)CCCC2=O)c1 | inactive
CC(C)(C)c1ccc(SC2=C[C@@]3(O)CC[C@@H](O)[C@@](Sc4ccc(C(C)(C)C)cc4)(C2=O)[C@H]3O)cc1 | 25.1 µM (active)
CCc1cc(C(=O)c2ccc(C)cc2)c(NC(=O)CCl)s1 | 31.6 µM (active)
Cc1ccc(CSc2nc(-c3ccccc3C)nc3c2Cc2c(CO)cnc(C)c2O3)cc1 | 28.2 µM (active)
CC(=O)N1CCCc2cc(S(=O)(=O)N(C)CC(=O)Nc3ccccc3)ccc21 | inactive
CN(CC(=O)Nc1c(Cl)cccc1Cl)C(=O)C1CC(=O)N(Cc2ccccc2)C1 (stereo not drawn) | inactive
N#Cc1c(N2CCCCC2)nc(N)c2c(N)nc3c(c12)CC(CCl)O3 (stereo not drawn) | inactive
Cc1ccc(C(=O)NC(=S)NCc2ccccc2)cc1Br | inactive
CN(C)CCCN(C(=O)C1COc2ccccc2O1)c1nc2ccc(F)cc2s1 (stereo not drawn) | inactive
Cc1ccc(-c2nn(-c3ccccc3)c3[nH]c(=O)c(CNCc4ccccc4)cc23)cc1 | 39.8 µM (active)
CCOc1ccc(S(=O)(=O)N2CCN(C)CC2)cc1NC(=O)c1ccccc1F | inactive
CCCOc1ccc(CCC(=O)N/N=C/c2ccco2)cc1 | inactive
CC(=O)/N=c1\c(C#N)cc2c(=O)n3ccccc3nc2n1CCCOC(C)C | inactive
CCOC(=O)c1[nH]c2ccc(Cl)cc2c1NC(=O)/C=C/c1ccc2c(c1)OCO2 | 44.7 µM (active)
NNC(=O)c1sc(-c2ccccc2)cc1N | inactive
O=C(CSc1ccccn1)N1CCN(c2ncc(C(F)(F)F)cc2Cl)CC1 | inactive
Cc1ccc(S(=O)(=O)NC(C(=O)Oc2ccc3c(C)c(Cl)c(=O)oc3c2)c2ccccc2)cc1 (stereo not drawn) | inactive
CC(C)(C)OC(=O)NNc1c2ccccc2nc2ccccc12 | inactive
